High-throughput results deposited in PubChem by Johns Hopkins Ion Channel Center.
TMEM16A inh: mouse TMEM16A channel inhibition, primary screen. Q8BHY3. HEK293 TMEM16A/YFP iodide influx fluorescence, ionomycin. hit rate 1.2% among 310,000. normalized B-score (activity score, 25-100; higher = stronger inhibition) at 10 µM;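 active = ratio plate-corrected score three or more library SD toward inhibition, starting fluorescence score within five deviations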;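 note: score derived from kinetic fluorescence span divided by baseline fluorescence per well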
CHT block: inhibits the human high affinity choline transporter; Q9GZV3; CHT-expressing cells, membrane potential dye, choline response; stronger effect = lower value; B-score at 10 µM; hit rate 0.86% among 310,000;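 active = B-score over 3 SD under the library average, and starting fluorescence ratio not unusually high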;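 note: choline stimulus applied at its EC90 after an EC20 pre-addition; B-score computed on integrated fluorescence ratio after choline addition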
Target sequence (Q9GZV3 whole entry, looked up): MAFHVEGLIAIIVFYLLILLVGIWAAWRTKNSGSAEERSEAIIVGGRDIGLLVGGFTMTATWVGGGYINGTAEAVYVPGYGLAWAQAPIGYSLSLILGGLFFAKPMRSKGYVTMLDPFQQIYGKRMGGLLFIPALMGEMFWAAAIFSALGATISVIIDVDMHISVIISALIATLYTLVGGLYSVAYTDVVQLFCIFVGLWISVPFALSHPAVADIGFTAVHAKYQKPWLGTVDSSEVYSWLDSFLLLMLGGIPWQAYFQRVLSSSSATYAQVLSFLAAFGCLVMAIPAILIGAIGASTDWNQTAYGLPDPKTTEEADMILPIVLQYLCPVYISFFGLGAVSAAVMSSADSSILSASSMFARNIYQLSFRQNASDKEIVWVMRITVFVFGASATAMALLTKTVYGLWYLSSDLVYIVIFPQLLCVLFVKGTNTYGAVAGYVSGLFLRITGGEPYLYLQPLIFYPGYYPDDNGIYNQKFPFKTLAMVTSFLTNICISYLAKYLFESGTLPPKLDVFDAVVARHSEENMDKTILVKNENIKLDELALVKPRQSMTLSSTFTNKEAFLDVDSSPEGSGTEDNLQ
CHT PAM: allosterically activates the human high affinity choline transporter; AID 488977; hit rate 0.49% among 310,000; B-score at 10 µM; CHT-expressing cells, membrane potential dye, choline EC20; stronger effect = higher value; LV-AA mutant CHT in HEK293 cells;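 active = initial fluorescence not abnormally high and integrated response B-score, plate-corrected, over 3 SD above library mean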
TMEM16A act: mouse TMEM16A channel activation, primary screen; B-score at 10 µM; Q8BHY3; AID 623877; hit rate 0.3% among 340,000; HEK293 TMEM16A/YFP-H148Q/I152L, iodide quench fluorescence; stronger effect = lower value;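 active = fluorescence-ratio B-score plate-corrected deviation score at least 3 library SD below zero, with starting fluorescence score within 5 deviations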;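 note: channel opened by trigger with iodide after compound preincubation; score built on the fluorescence ratio of max minus min over baseline; more negative score means more quench and so TMEM16A activation or potentiation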
CHT activ conf: confirmation of human choline transporter (CHT) activators; CHT-expressing cells, membrane potential dye fluorescence (FDSS); % of choline EC20–EC90 response window; HEK293 expressing CHT LV-AA mutant; choline added at its EC20; shares compounds with CHT PAM; hit rate 91% among 2,500; activation, % at 10 µM;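 active = primary screen active, with duplicate mean activation above negative control mean plus 3 SD, cut at about 11% in these data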
HEK293 MP dye: activity in parental HEK293 cells lacking CHT | shares compounds with CHT PAM | hit rate 62% among 2,500 | AID 623908 | membrane potential dye fluorescence (FDSS); measured after EC20 choline addition | ratio readout change at 10 µM, hits read low;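 active = duplicate-averaged ratio beyond 3 SD from buffer wells, up or down, though filed actives are nearly all decreases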
Numbers without * were called inactive; i = inactive; x = no result given. This is a sample that favours compounds with a hit; in the whole collection about 2.4% have one here.

SMILES	TMEM16A inh	CHT block	CHT PAM	TMEM16A act	CHT activ conf	HEK293 MP dye
CC(Sc1nc(-c2ccccc2)cc(C(F)(F)F)n1)C(=O)N1CCCCC1 (stereo unspecified)	i	i	i	i	x	x
O=C(CSc1nc2ccccc2c(=O)n1-c1ccc(Cl)cc1)N/N=C/C=C/c1ccccc1[N+](=O)[O-]	i	i	7.71*	i	13.0*	i
COc1ccc(N2CCN(C(CNC(=O)COc3ccccc3)c3ccco3)CC2)cc1 (stereo unspecified)	i	i	7.14*	i	10.5*	i
FC(F)(F)c1cccc(N2Cc3ccccc3C2)c1	i	i	i	i	x	x
COC(=O)CCC(=O)OC1(C)C(=O)C=C2C=C(C3CC3)N(CC3CC3)C=C2C1=O (stereo unspecified)	i	i	i	i	x	x
CCCCn1c(=N)n(CC(O)COc2ccccc2)c2ccccc21 (stereo unspecified)	i	i	i	i	35.5*	i
COc1cccc(-c2ccc(NC(=O)C3CCCN(Cc4cnn(C(C)C)c4)C3)cc2)c1 (stereo unspecified)	i	i	i	i	x	x
CCN(CC)c1ccc(/C=N/NC(=O)c2ccco2)cc1	i	i	i	i	30.5*	i
CCOC(=O)c1cc2c(=O)n3ccccc3nc2n(CC2CCCO2)c1=NC(=O)/C=C/c1ccccc1 (stereo unspecified)	i	i	i	i	14.8*	i
CC(C)(C)OC(=O)NCCCCCc1nnc(SCc2cccc(F)c2)o1	25*	i	8.31*	i	-1.7	i
CCc1ccc(N=Nc2ccc(O)c3[nH]cnc23)cc1	x	x	x	i	x	x
COc1ccc(Cn2c(CCC(=O)Nc3ccccc3)nc3cccnc32)cc1	i	i	i	i	x	x
COC(=O)CNC(c1ccccc1)c1cc(Br)ccc1NC(=O)CNC(=O)OCc1ccccc1 (stereo unspecified)	i	i	6.27*	i	46.6*	i
S=C(NCc1ccc(Cl)cc1)NCc1ccccn1	i	i	i	i	x	x
CCCN1C2=NCCN2c2cc(C)c(C)cc21	i	i	8.34*	i	41.8*	-46.4*
CCOc1ncccc1C(=O)N1CCN(c2cccc(C)c2C)CC1	x	x	x	i	x	x
COc1cc2c(cc1OC)C(c1cccc([N+](=O)[O-])c1)N(C(=O)c1ccccc1C(=O)O)CC2 (stereo unspecified)	i	i	i	i	x	x
CC(C)c1nc(N2CCN(C(=O)c3ccco3)CC2)c(C#N)c2c1COC(C)(C)C2	i	i	6.64*	i	22.8*	i
CCOC(=O)c1ccc2c(c1)n(CC)c(/C=C/Nc1ccccc1)[n+]2CC	i	i	i	i	31.8*	-82.8*
CCCCn1c2c(c(=N)c3c1CCC3)CCC2	i	i	7.4*	i	34.6*	-51.6*
CCOc1ccc(S(=O)(=O)N2CCCCC2)cc1NC(=O)C1CSC2(C)CCC(=O)N12 (stereo unspecified)	i	i	i	i	25.5*	i
COc1ccc(N(C(=O)CNC(=O)c2cccs2)C(C(=O)NC2CCCC2)c2cccnc2)cc1 (stereo unspecified)	i	i	i	i	x	x
CC(C)[C@H](NC(=O)c1ccco1)C(=O)OCC(=O)Nc1ccc(Cl)c(S(=O)(=O)N(C)C)c1	i	i	i	i	x	x
CCOC(=O)c1cn(CC)c2ccc(Br)cc2c1=O	i	i	i	i	43.9*	-35.9*
Cc1ccc(OCC(=O)c2ccc3c(c2)CCCC3)cc1C	i	i	i	i	x	x
SMILES	TMEM16A inh	CHT block	CHT PAM	TMEM16A act	CHT activ conf	HEK293 MP dye
COc1ccc(CN(C(=O)CN2C(=O)c3ccccc3S2(=O)=O)C(C(=O)NCC2CCCO2)c2ccncc2)cc1 (stereo unspecified)	i	i	i	i	x	x
COc1cc(NC(=O)[C@H]2CCCN2S(=O)(=O)c2cccc3cccnc23)cc(OC)c1OC	i	i	i	i	x	x
Cc1ccn2c(Nc3ccccc3C)c(-c3cccnc3)nc2c1	i	i	i	i	40.7*	-48.6*
CCCN1C2=NCCN2c2ccccc21	i	i	6.35*	i	41.0*	-35.7*
Cc1ccc(C[n+]2cccc(-c3ccccc3)c2)c(C)c1	i	i	8.43*	i	59.4*	i
CCn1nnc(-c2ccccc2NC(=O)c2cnccn2)n1	i	i	i	i	x	x
CC[N+](CC)(CC)CCOc1cccc(OCC[N+](CC)(CC)CC)c1OCC[N+](CC)(CC)CC	i	i	10.8*	i	72.5*	-92.8*
O=C(CSc1ncnc2scc(-c3ccccc3)c12)N1CCN(c2ccccc2F)CC1	i	i	i	i	42.5*	i
COc1cccc(-c2c(C(=O)N/N=C/c3ccco3)nnn2-c2nonc2N)c1	i	i	i	i	x	x
COC(=O)CNC(=S)NC(=O)c1ccc(C(C)(C)C)cc1	i	i	i	i	x	x
CC(C)C(c1nnnn1Cc1ccc(F)cc1)N1CCN(C2CCCC2)CC1 (stereo unspecified)	i	i	i	i	x	x
CC(=O)c1ccc(S(=O)(=O)N(C)CC(=O)NCC2CCCCC2)cc1	i	i	i	i	x	x
CC(=O)c1cccc(NC(=O)NCCc2c[nH]c3ccccc23)c1	i	i	i	i	x	x
CCC(C)(C)n1nnnc1C(C(C)C)N1CCSCC1 (stereo unspecified)	i	i	i	i	0.7	i
CCN1/C(=C/c2ccc3cccc(C)c3[n+]2CC)Sc2ccccc21	i	i	i	i	11.8*	i
OCCSc1nc(-c2ccccc2)nc2ccc(F)cc12	i	i	i	i	x	x
c1coc(-c2nnc(-c3ccco3)nn2)c1	i	i	i	i	x	x
Cc1nn(CC(O)COc2ccc3c(c2)CCC3)c(C)c1Br (stereo unspecified)	i	i	i	i	x	x
COc1ccc(-n2c(-c3ccc(Br)cc3)c[n+]3c2CCc2ccccc2-3)cc1	i	i	i	i	90.7*	-29.4*
CCCCC(c1nnnn1C1CCCC1)N1CCN(C2CCCC2)CC1 (stereo unspecified)	i	i	6.59*	i	42.8*	i
CCCN1CCC(N2CCCC(C(=O)O)C2)CC1 (stereo unspecified)	i	i	i	i	x	x
O=C(CCc1nnc(C2CCCCC2)o1)N1CCCCC1CCn1cccn1 (stereo unspecified)	i	i	i	i	x	x
Cc1cc[n+](-c2[nH]c(=O)sc2/C=N/N=C(\[O-])c2ccncc2)cc1C	i	i	i	i	x	x
COc1ccc(N2CCN(c3oc(COc4ccc(Cl)cc4)nc3C#N)CC2)cc1	i	i	7.97*	i	35.7*	i
Cc1cc(C)n2nc(C(=O)Nc3ccc(S(=O)(=O)N(C)C)cc3)nc2n1	i	i	8.17*	i	59.7*	-55.5*
